Measurements: PubChem BioAssay AID624415 (National Center for Advancing Translational Sciences (NCATS), 2012)
Out of some 390,000 compounds screened, about 60 (0.02%) were called active. No stated cut-off is given here; in the data, active means activity change below about -50%; inconclusive means between about -30% and that limit; inactive means weaker than that. The entries come from a sample that favours actives as a whole.

Biological target: Mucolipin-1 (Homo sapiens) (UniProt Q9GZU1)
Assay: qHTS for Inhibitors of the Human Mucolipin Transient Receptor Potential 1 (TRPML1);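 further: stimulus is agonist 54-4 at its EC80 concentration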
Details: TRPML1-inducible cells, Ca2+ dye fluorescence, FDSS; hits give low values; inhibition of EC80 agonist-evoked calcium signal
Excerpt: Mutations of human Mucolipin transient receptor potential 1 (TRPML1) cause type IV mucolipidosis (ML4), a devastating neurodegenerative disease in young children. […] Currently, there is no treatment for ML4. […] Under physiological conditions, TRPMLs regulate membrane trafficking by transducing information about PI(3,5)P2 levels into changes in juxtaorganellar Ca2+, thereby triggering membrane fusion/fission events in the late endocytic pathways (endolysosomal trafficking). In addition, TRPML1 mediates release of Fe2+ from late endosomes and lysosomes, which is essential for cellular iron metabolism. Thus, impaired ion (Ca2+ and Fe2+) homeostasis underlies lysosomal dysfunction and ML4 phenotypes. In ML4 cells, the problem is twofold. First, defective Ca2+-dependent membrane trafficking due to TRPML1-deficiency causes accumulation of lipids and other bio-materials in the lysosome. The second strike comes from the lysosomal iron overload (due to impairment of TRPML1's Fe2+ conductivity), which converts the accumulated materials into the nondegradable (resistant to lysosomal degradation) lipofuscin (also called aging pigment) in the lysosome. Lipofuscin accumulation dramatically compromises the functions of lysosomes.
Niemann-Pick type C (NPC) disease is another lysosome storage disease (LSD) with severe neurodegeneration during the childhood. Currently, there is no cure for NPC. […] Thus, TRPML1 is likely to be an essential regulator of lysosome ion homeostasis. We specifically hypothesize that stimulating TRPML1's Fe2+/Ca2+ channel activity in the lysosome using synthetic agonists can alleviate neurodegeneration associated with ML4 or NPC.
To this end, a high throughput screen was developed in a miniaturized format to screen against the Molecular Libraries Small Molecule Repository (MLSMR) to find small molecules that act either as inhibitors or agonist against the TRPML1 channel.
NIH Chemical Genomics Center [NCGC]
NIH Molecular Libraries Probe Centers Network [MLPCN]
Assay Submitter (PI): Haoxing Xu, University of Michigan Ann Arbor
TRPML1-DL cells are dissociated from flasks, counted and, brought up to a density of 500,000 cells per mL of media containing a 1X Tet inducer. Using a Multidrop Combi, 3 uL of this cell solution is dispensed to each well of a 1536 TC treated, black, clear bottom hi base plate for a final cell density of 1,500 cells per well. The assay plates are incubated overnight (approximately 16 hours) at 37 degrees C and 5% CO2. Using a Multidrop Combi, 2 uL of ABD Ca8 no wash dye plus quencher is added to each well. The assay plates incubate at room temperature in the dark for 45-90 minutes. The assay plate is read on the FDSS using the following protocol: 10 second baseline read, 23 nL of compounds and controls are added using 1536 pintool, agonist read for 110 seconds, 1 uL EC80 addition (4 uM final 54-4 diluted in media), antagonist read for 110 seconds.
On the % scale 0 is the no-effect control and ±100 the full control effect.

Chain of Mucolipin-1 (Homo sapiens) (Q9GZU1 whole entry, looked up): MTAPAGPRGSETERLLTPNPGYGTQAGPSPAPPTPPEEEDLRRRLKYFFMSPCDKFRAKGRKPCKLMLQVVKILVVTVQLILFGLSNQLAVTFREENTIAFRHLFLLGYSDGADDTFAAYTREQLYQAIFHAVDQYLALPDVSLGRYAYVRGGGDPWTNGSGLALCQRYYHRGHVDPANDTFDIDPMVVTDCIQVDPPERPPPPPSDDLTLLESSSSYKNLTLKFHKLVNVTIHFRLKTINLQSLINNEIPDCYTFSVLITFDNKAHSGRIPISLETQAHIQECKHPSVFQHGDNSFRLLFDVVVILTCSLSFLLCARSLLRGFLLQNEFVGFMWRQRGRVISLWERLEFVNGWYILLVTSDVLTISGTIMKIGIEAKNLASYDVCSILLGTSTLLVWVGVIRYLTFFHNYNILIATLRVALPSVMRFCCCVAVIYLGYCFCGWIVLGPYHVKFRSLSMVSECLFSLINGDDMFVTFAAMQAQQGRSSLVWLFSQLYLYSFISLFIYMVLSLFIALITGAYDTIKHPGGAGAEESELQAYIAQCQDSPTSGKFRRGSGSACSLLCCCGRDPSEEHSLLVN

Activity change, negative = inhibition, inactive:
CCn1cc2nc(SCc3ccccc3Cl)n(CCc3ccccc3)c(=O)c2n1 -16.2%
COc1ccc(CNC(=O)c2ccc(NC(=O)N3CC4CCCN4c4ccccc43)cc2)cc1 (stereo not drawn) 12%
COC(=O)c1scc(-c2ccc(C)cc2)c1S(=O)(=O)Nc1cc(Cl)c(OC)cc1OC 37.6%
Cc1nc(SCC(=O)N2CCN(c3ccccc3)CC2)[nH]c(=O)c1C 14.8%
Cc1ccc(NC(=O)NC(C)c2c(-n3cccc3)sc(C)c2C)c(C)c1 (stereo not drawn) 43%
CC1=C(C(=O)OCc2ccc(C)cc2)C(c2ccccc2Cl)CC(=O)N1 (stereo not drawn) 31.3%
CC(=O)Nc1ccc(NC(=O)c2cc3sccc3n2Cc2ccc(F)cc2)cc1 8.5%
Cc1ccc(S(=O)(=O)N(CC(=O)Nc2ccc(Cl)cc2Cl)c2ccccc2C)cc1 59.9%
CCC(=O)N1CCc2cc(Br)cc(S(=O)(=O)Nc3ccc(C)cc3C)c21 11.5%
CCn1c(C(=O)Nc2cc(Cl)ccc2C)cc2sc(Cl)cc21 16.9%
Cc1ccc(C)c(Oc2c(C(F)(F)F)oc3c(CN4CCN(C)CC4)c(O)ccc3c2=O)c1 11.9%
CCC(Sc1nnc(-c2ccc(OC)cc2)c(-c2ccc(OC)cc2)n1)C(=O)NC1CCCCC1 (stereo not drawn) -8.91%
CCc1nnc(SCc2nc(-c3cccc(C)c3)oc2C)c2cc3sc(C)cc3n12 -4.34%
COc1cc(OC)c2c(C)cc(=O)oc2c1C(CCN1CCCCC1)c1ccc(N(C)C)cc1 (stereo not drawn) -6.66%
COc1ccccc1-c1cc(C(F)(F)F)nc(S(=O)(=O)CCCC(=O)Nc2cc(C)ccc2O)n1 -10.5%
COc1ccc(NC(=O)NC(C)c2c(-n3cccc3)sc(C)c2C)cc1OC (stereo not drawn) 12.5%
CC(=O)N1CCCc2cc(S(=O)(=O)Nc3ccc(Cl)cc3F)ccc21 0.189%
CN1CCN(/[N+]([O-])=N/Oc2ccc([N+](=O)[O-])cc2[N+](=O)[O-])CC1 -8.85%
CC(=O)Nc1ccc(NC(=O)CCCc2nc(-c3ccc(C(C)(C)C)cc3)no2)cc1 -23.6%
Cc1ccc(CNC(=O)C2(C(F)(F)F)C/C(=C\CCO)CCCO2)o1 (stereo not drawn) -4.32%
Cc1cccc(Cn2c(SCc3ccc(C(=O)N4CCC(C)CC4)cc3)nc3ccncc32)c1 10.3%
Cc1cc(NC(=O)c2ccc(-c3ccc(Cl)cc3)o2)cc(-c2nc3ncccc3o2)c1O -5.56%
COc1ccc(-c2nc3sc(CCNS(=O)(=O)c4ccc(F)c(C)c4)c(C)n3n2)cc1 16.5%
COc1ccc(NC(=O)c2cc3cc(C)ccc3n2C)cc1 -10.1%
C=C1CCN(C(CC(C)C)C(=O)NCc2cc(OC)c(OC)c(OC)c2)S(=O)(=O)c2ccccc21 (stereo not drawn) 6.7%
COc1cc(OC)cc(-c2nc3nc(C)c(CCC(=O)Nc4ccccc4)c(C)n3n2)c1 -13.4%
CCCOc1ccc(C(=O)Nc2ccc3oc(-c4cccc(Cl)c4Cl)nc3c2)cc1 -2.03%
CCc1ccc(S(=O)(=O)c2nnn3c2nc(NCc2ccccc2OC)c2cc(Cl)ccc23)cc1 11.3%
Cc1cccc(N2CCN(C(=O)c3cnc(N4CCCC4)nc3C)CC2)c1C 12.6%
Cc1ccc2ncc(C(=O)Nc3ccc(OC(F)(F)F)cc3)c(=O)n2c1 4.29%
Cn1c(=O)c(=O)n(C)c2cc(NC(=O)c3ccccc3Br)ccc21 18.3%
Cc1ccc(C)c(N2CCN(C(=O)C3CCC(CNS(=O)(=O)c4cccs4)CC3)CC2)c1 (stereo not drawn) 13.9%
Cc1ccccc1CN1CCC(CNC(=O)c2c(C)oc3ncnc(N4CCCCC4)c23)CC1 3.2%
COc1cc(NC(=O)c2noc3c2CSc2ccccc2-3)cc(OC)c1OC 8.19%
Fc1ccccc1Oc1ncnc2c1oc1ccccc12 -7.01%
COc1ccc(CN2CCC(=O)c3ccccc3S2(=O)=O)cc1 -9.22%
Cc1ccc(NC(=O)CSc2nc3c([nH]c4ccccc43)c(=O)n2-c2ccccc2)cc1Cl -8.82%
Cc1cc2c(cc1C)C(c1cccc(OC(C)C)c1)CC(=O)N2 (stereo not drawn) -6.57%
Cc1cccc(NC(=O)CN(c2ccc(C(C)C)cc2)S(=O)(=O)c2c(C)nn(C)c2C)c1C 3.79%
COc1ccc(S(=O)(=O)c2c(Nc3cccc(Cl)c3)sc(C(=O)c3ccccc3)c2N)cc1 17%
Cc1cccc2c1-c1sc(C(=O)Nc3ccc(F)cc3F)cc1CO2 18.7%
Cc1cc(N2CCOCC2)nc2ccc(NC(=S)N3CCN(Cc4ccccc4)CC3)cc12 -15.7%
O=C(CCS(=O)(=O)c1cc(Br)cc2c1N(C(=O)C1CC1)CC2)Nc1ccc(Br)cc1F -10.7%
O=C(Nc1ccc(Br)cc1)c1cc2nc(-c3ccccc3)cc(-c3ccccc3)n2n1 63.6%
COc1cc(Br)cc2cc(S(=O)(=O)c3ccccc3)c(=O)oc12 0.895%
Cc1c(NS(=O)(=O)c2ccc(Cl)cc2)c(=O)n(-c2ccccc2)n1C -2.41%
COC(=O)c1ccccc1NC(=O)Cn1c(=O)n(-c2cccc(C(F)(F)F)c2)c(=O)c2c(C)c(C)sc21 -25.8%
CCCCNC(=O)CSc1nc2cc3c(cc2c(=O)n1CCCCCC(=O)NCc1ccc2c(c1)OCO2)OCO3 22.7%
COC(=O)c1ccc(NC(=O)c2cnn(-c3ccc(Cl)cc3)c2C2CCN(C(=O)OC(C)(C)C)CC2)cc1 -3.85%
CCOc1ccc(-c2cc3c(=O)n(CC(=O)NCc4ccc(OC)cc4)ccn3n2)cc1 14.1%
COc1ccc(NC(=O)CSc2nc3ncccc3[nH]2)c(OC)c1 -10.8%
CCOc1ccc(S(=O)(=O)Nc2ccc3oc4c(c3c2)CC(C)CC4)cc1 (stereo not drawn) 2.72%
Cc1ccc2c(=O)c(C(=O)c3ccc(F)cc3)cn(CC(=O)NC3CCCCC3)c2n1 -15.9%
COC(=O)CCc1ccccc1S(=O)(=O)N(CCC(=O)OC)Cc1ccccc1 -2.45%
Oc1ccc(Cl)cc1C1C=C(c2ccc3c(c2)OCO3)NC(c2c(F)cccc2Cl)N1 (stereo not drawn) -4.64%
CCOC(=O)C1CCN(C(c2ccc(F)cc2)c2sc3nc(-c4ccco4)nn3c2O)CC1 (stereo not drawn) -5.17%
CCC(=O)N1CCc2cc(Br)cc(S(=O)(=O)CCC(=O)N3CCN(c4ccc(F)cc4)CC3)c21 -21.4%
O=C(Nc1ccc2c(c1)OCO2)c1cc(-c2cccc(Cl)c2)on1 1.26%
COc1ccc(N2C(=O)CS(=O)(=O)C23C(=O)N(Cc2ccc(C)cc2)c2ccccc23)cc1Cl (stereo not drawn) 40.4%
Cc1ccc(SCC(CC(C)C)N2CCN(CCc3ccccc3)CCC2=O)cc1 (stereo not drawn) 35%
CCc1ccc(CNC(=O)C2CCN(c3nn4cc(-c5ccc(F)cc5)nc4s3)CC2)cc1 20.9%
O=C(CSCc1cnn(-c2ccccc2)c1-n1cccc1)NCc1ccccc1Br 2.1%
CCN(Cc1ccccc1)S(=O)(=O)c1ccc2c(c1)CCCN2C(C)=O -2.82%
